Experimental data as given in a collection of fitness landscapes (doi:10.1016/j.celrep.2020.107928).
Over roughly 81,000 sequences, “one-hybrid fitness for binding parS DNA” has its median near -0.17; the highest 2% begin near 0.51. For the sample, the highest values were picked, then their nearest neighbours and some sequences at random.

B1: Caulobacter ParB omega fusion; a variant is named by its letters at X, in order, B8GW30 (parent)
chain: MESVVVGEPGMSEGRRGLGRGLSALLGEVDAAPAQAPGEQLGGSREAPIEILQRNPDQPRRTFREEDLEDLSNSIREKGVLQPILVRPSPDTAGEYQIVAGERAWRAAQRAGLKTVPIMVRELDDLAVLEIGIIENVQRADLNVLEEALSYKVLMEKFERTQENIAQTIGKSXSHVANXMRLLXLPDEVQSYLVSGELTAXHARAIAAAADPVALAKQIIEGGLSVRETEALARKAPNLSAGKSKGGRPPRVKDTDTQALESDLSSVLGLDVSIDHRGSTGTLTITYATLEQLDDLCNRLTRGI

Variants of: B1
Test: one-hybrid fitness for binding parS DNA (scaled: cognate 1, non-cognate 0); higher = stronger binding
Conditions: with parS DNA site
Outline: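 Fitness is the rescaled log change in variant-to-wild-type read ratio, measured by Illumina sequencing of plasmids before and after bacterial one-hybrid selection. The scale puts cognate at 1 and non-cognate at 0. Selection of Caulobacter ParB libraries, four specificity codons randomised, took place in E. coli USO with a HIS3 reporter, site 19 bp from the promoter, over 48 hours at 37°C on M9-minus-histidine with 0.1 mM IPTG and 5 mM 3-AT.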

Variant	one-hybrid fitness for binding parS DNA
PTYG	≤ 0.2
RARL	≤ 0.2
GSHT	≤ 0.2
MNLG	≤ 0.2
RIRT	0.848
RIRK	≤ 0.2
RIRR	≤ 0.2
WPQC	0.245
SGVD	≤ 0.2
RIFS	0.995
RIAS	1.04
RIFP	0.206
RIAN	0.432
RIFD	≤ 0.2
RIAD	0.212
VTEW	≤ 0.2
YCGR	≤ 0.2
AFAS	≤ 0.2
ARMN	≤ 0.2
VELC	≤ 0.2
RNDC	0.617

Variant	one-hybrid fitness for binding parS DNA
RNNM	0.28
RNNK	≤ 0.2
RNDD	≤ 0.2
RNDY	0.256
RNNC	0.869
RMSG	1.02
RKSG	0.928
RLSQ	≤ 0.2
RKSK	≤ 0.2
RFSG	0.97
NFSG	≤ 0.2
RLSF	0.246
RLSG	1.01
RMSK	≤ 0.2
RKSY	0.366
RMSR	≤ 0.2
DFSG	≤ 0.2
NHHN	≤ 0.2
WADR	≤ 0.2
REQN	≤ 0.2
AVAR	≤ 0.2

Variant	one-hybrid fitness for binding parS DNA
GWDC	≤ 0.2
RDVW	≤ 0.2
SSNE	≤ 0.2
RTSY	0.489
RDSG	≤ 0.2
RESG	0.217
RTSG	1
RISK	≤ 0.2
RISG	1.01
RISY	0.477
RSSK	≤ 0.2
RCSG	0.997
RPSG	≤ 0.2
RSSG	0.993
RTSQ	≤ 0.2
EQLF	≤ 0.2
KYRN	≤ 0.2
QKYR	≤ 0.2
DTLV	≤ 0.2
PHRR	≤ 0.2
DRAS	≤ 0.2

Variant	one-hybrid fitness for binding parS DNA
GTSE	≤ 0.2
LHRT	≤ 0.2
RCRN	0.387
RRYN	0.557
RPYN	≤ 0.2
RCDN	0.376
RCYN	0.545
RRRN	0.788
KAEG	≤ 0.2
AMIC	≤ 0.2
RFFA	0.492
RCAA	0.596
RFAA	0.559
RWAA	0.378
RSAA	0.554
RPAA	≤ 0.2
EFAA	≤ 0.2
RDAA	≤ 0.2
RGAA	0.32
QVSF	≤ 0.2
LAKQ	≤ 0.2
